Source: PubChem BioAssay (NCATS)
Results filed as inconclusive are left out. Activity calls are given as the source filed them. The call rests on the fitted dose curve; in most records, active means well fitted inhibition curve with a large enough effect; inconclusive means small, poorly fitted or top-dose-only effect; inactive means flat fitted curve, though single readings scatter.

These compounds were tested on HACAT (assay: qHTS assay to identify novel small-molecules to repurpose for Merkel cell carcinoma treatment (AID 1296009; further: nearly all actives have a fitted effect of over 60% in size)). Details: MCC and control cell lines, CellTiter-Glo viability, 72 h; at 44.8 µM (top of the series) unless noted.
How it was run: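 Cells were incubated with compound for 72 hr at 37 degree celsius before CellTiter-Glo addition. Luminescence was normalized with no-cell wells as full cytotoxicity and DMSO as baseline.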
`CC1(CO)CC2C(O)C(=O)C3(CO)CC3(C)C2C1` (centres undefined) was tested, and the outcome was “inactive”.
In the case of `O=C(COc1ccc(Cl)cc1)NC1CCC(NC(=O)COc2ccc(Cl)cc2)CC1` (centres undefined), the outcome is reported as “inactive”.
`OC[C@H]1O[C@@H](OC(CCCCc2ccc(O)cc2)CCc2ccc(O)cc2)[C@H](O[C@@H]2OC[C@](O)(CO)[C@H]2O)[C@@H](O)[C@@H]1O` (some centres undefined) was tested, and the outcome was “inactive [at 17.4 µM]”.
In the case of `C=C1CCC[C@]2(C)C[C@]3(O)OC(=O)C(C)=C3C[C@@H]12`, the outcome is reported as “inactive”.
For `Nc1ncnc2c1ncn2[C@H]1CCCO1`, the outcome was “inactive”.
`CC1=C2[C@@H]([C@H](C)CC[C@H]2/C=C(\C)C(=O)O)[C@H](O)C1` was tested, and the outcome was “inactive”.
For `CC1=CC(=O)CC(C)(C)C1CCC(C)OC1OC(COC(=O)c2cc(O)c(O)c(O)c2)C(O)C(O)C1O` (centres undefined), the outcome was “inactive [at 17.4 µM]”.
For `COC(=O)[C@H](CC1C=NC=N1)NCC12CC3CC(CC(C3)C1)C2` (some centres undefined), the outcome was “inactive”.
With `CC1(C)CCCC2(C)C3=C(C(=O)OC3O)C(O)CC12` (centres undefined) the outcome was “inactive”.
With `CC(=O)O[C@@H]1C[C@@]23C[C@@]24CC[C@H](OC2OC[C@@H](O)[C@H](O)[C@H]2O)C(C)(C)[C@@H]4CC[C@H]3[C@]2(C)CC3OC4(C[C@@H](C)C3[C@@]12C)OCC1(C)OC14` (some centres undefined) the outcome was “inactive [at 17.4 µM]”.
`C=CC1C(O[C@@H]2O[C@H](CO)[C@@H](O)[C@H](O)[C@H]2O)OC=C(C(=O)OC)C1CC(=O)O` (some centres undefined) was tested, and the outcome was “inactive [at 17.4 µM]”.
With `C#Cc1cnc2[nH]c(=O)n(C(CC)CC)c2n1` the outcome was “inactive”.
`CC(C)C(=O)O[C@@H]1[C@@H](O)[C@@H](O[C@H]2O[C@H](CO)[C@@H](O)[C@H](O)[C@H]2O)O[C@H](CO)[C@H]1O` was tested, and the outcome was “inactive [at 17.4 µM]”.
In the case of `COc1cc(C)c(C(=O)O[C@H]2[C@@H](O)[C@H](n3ccc(=O)[nH]c3=O)O[C@@H]2CO)c(OC)c1`, the outcome is reported as “inactive [at 17.4 µM]”.
For `C[C@@H]1O[C@@H](OC[C@H]2O[C@@H](OCC3CCC4CC3C4(C)C)[C@H](O)[C@@H](O)[C@@H]2O)[C@H](O)[C@H](O)[C@H]1O` (some centres undefined), the outcome was “inactive [at 17.4 µM]”.
For `CC1=CC(=O)C[C@H]2[C@@H]1CC[C@@H](C)[C@]21CO[C@H](c2ccoc2)C1=O`, the outcome was “inactive”.
For `CC(C)c1ccc(CC(=O)N2CCC[C@@H](c3cccc(OC(C)(C)C(=O)O)c3)C2)cc1`, the outcome was “inactive”.
With `CC(=O)NC(CCC(=O)O)C(=O)NCCc1ccc(O)cc1` (centres undefined) the outcome was “inactive”.
In the case of `C=C[C@H]1[C@H](O[C@@H]2O[C@H](CO[C@@H]3OC[C@](O)(CO)[C@H]3O)[C@@H](O)[C@H](O)[C@H]2O)OC=C2C(=O)OCC[C@H]21`, the outcome is reported as “inactive [at 17.4 µM]”.
For `c1ccc(Nc2nc3c(s2)CCCc2[nH]ncc2-3)nc1`, the outcome was “inactive”.
With `COC(=O)C1C(CC(C)=O)C=CC(O)C12Oc1cc(C)cc(O)c1C2=O` (centres undefined) the outcome was “inactive”.
With `COC(=O)C1=C[C@@H](O)[C@@H](O)[C@H](O[C@@H]2O[C@H](COC(=O)/C=C/c3ccccc3)[C@@H](O)[C@H](O)[C@H]2O)C1` the outcome was “inactive [at 17.4 µM]”.
In the case of `C/C=C(\C)C(=O)O[C@@H](C)[C@H]1CC[C@]2(O)C3CCC4C[C@@H](OC5CC(OC)C(OC6CC(OC)C(OC7CC(OC)C(OC8OC(C)C(OC9OC(CO)C(O)C(O)C9O)C(OC)C8O)C(C)O7)C(C)O6)C(C)O5)CC[C@]4(C)C3[C@H](O)[C@@H](O)[C@]12C` (some centres undefined), the outcome is reported as “inactive [at 9.27 µM]”.
`C[C@@]12C[C@]3(O)O[C@H](O1)[C@]1(COC(=O)c4ccccc4)[C@H]3C[C@@]12O[C@@H]1O[C@H](COC(=O)c2ccccc2)[C@@H](O)[C@H](O)[C@H]1O` was tested, and the outcome was “inactive [at 17.4 µM]”.
For `C/C=C(\C)C(=O)O[C@H]1[C@H](O)[C@]2(COC(C)=O)[C@H](O)C[C@]3(C)C(=CCC4[C@@]5(C)CC[C@H](O[C@@H]6O[C@H](C(=O)O)[C@@H](O[C@@H]7O[C@H](CO)[C@@H](O)[C@H](O)[C@H]7O)[C@H](O)[C@H]6O[C@@H]6O[C@H](CO)[C@@H](O)[C@H](O)[C@H]6O)[C@](C)(CO)C5CC[C@]43C)[C@@H]2CC1(C)C` (some centres undefined), the outcome was “inactive [at 9.27 µM]”.
`CCC(CC)n1ccc2c(C(=O)NCc3c(C)cc(C)[nH]c3=O)cc(C#N)cc21` was tested, and the outcome was “inactive”.
In the case of `COc1cc(O[C@@H]2O[C@H](CO)[C@@H](O)[C@H](O)[C@H]2O)c(CCC(=O)OC[C@H]2O[C@@H](Oc3cc(OC)c(C4OC(=O)C(C)(O)C4O)cc3CCC(=O)O)[C@H](O)[C@@H](O)[C@@H]2O)cc1C1OC(=O)C(C)(O)C1O` (some centres undefined), the outcome is reported as “inactive [at 9.27 µM]”.
In the case of `CC(=O)O[C@H]1C[C@@H]2[C@]3(CC[C@]4(C)[C@@H](C5(C)CCC(C(C)(C)O)O5)[C@@H](O)C[C@@]24C)C[C@@]32CC[C@H](O[C@@H]3OC[C@@H](O)[C@H](O)[C@H]3O)C(C)(C)[C@H]12` (some centres undefined), the outcome is reported as “inactive [at 17.4 µM]”.
For `CC1(C)CCC[C@@]2(C)[C@H]1[C@H](O)C=C1COC(=O)[C@@]12O`, the outcome was “inactive”.
